According to PubChem BioAssay (NCATS):
Results filed as inconclusive are left out. Calls of active or inactive are those of the source. Unless noted, calls come from the whole dose curve; as a rule, active = well fitted curve in the direction sought with a large enough effect; inconclusive = small, poorly fitted or top-dose-only effect, or another doubt; inactive = no such curve, though single readings can be large; an effect the other way counts as inactive or inconclusive.

Experiments:
[1] = target: Thioredoxin reductase 1, cytoplasmic (Rattus norvegicus) (UniProt O89049); test: qHTS Assay for Inhibitors of Mammalian Selenoprotein Thioredoxin Reductase 1 (TrxR1) (AID 488773); conditions: Potency: inhibition; note: nearly all actives have a fitted effect of over 40% in size; note: potency is the fitted concentration of half-maximal effect
Sequence of Thioredoxin reductase 1, cytoplasmic (Rattus norvegicus) (O89049 whole entry, looked up): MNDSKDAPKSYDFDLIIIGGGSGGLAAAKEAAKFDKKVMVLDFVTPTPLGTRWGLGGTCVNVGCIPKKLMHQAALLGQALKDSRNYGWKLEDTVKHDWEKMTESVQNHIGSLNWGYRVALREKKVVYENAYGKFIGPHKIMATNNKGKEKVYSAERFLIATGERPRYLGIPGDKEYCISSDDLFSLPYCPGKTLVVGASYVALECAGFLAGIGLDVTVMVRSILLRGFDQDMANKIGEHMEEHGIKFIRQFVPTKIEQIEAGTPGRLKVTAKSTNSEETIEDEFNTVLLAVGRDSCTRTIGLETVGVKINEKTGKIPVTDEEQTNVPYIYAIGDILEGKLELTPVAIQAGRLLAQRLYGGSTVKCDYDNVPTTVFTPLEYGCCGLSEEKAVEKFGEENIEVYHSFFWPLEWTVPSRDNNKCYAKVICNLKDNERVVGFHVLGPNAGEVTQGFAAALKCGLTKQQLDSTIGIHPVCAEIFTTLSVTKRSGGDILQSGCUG
Summary of the method: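 Inhibition is scored from the loss of NADPH fluorescence between first and last reads of an 8-min kinetic run. Selenite (400 uM) was the substrate, added after 15 min compound preincubation at room temperature.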

[2] = target: Flap endonuclease 1 (Homo sapiens) (UniProt P39748); test: qHTS Validation Assay for the Inhibitors of Human Flap endonuclease 1 (FEN1) (AID 488816); note: % is set by controls: 0 for no effect and ±100 for the full control effect
Sequence of Flap endonuclease 1 (Homo sapiens) (P39748 whole entry, looked up): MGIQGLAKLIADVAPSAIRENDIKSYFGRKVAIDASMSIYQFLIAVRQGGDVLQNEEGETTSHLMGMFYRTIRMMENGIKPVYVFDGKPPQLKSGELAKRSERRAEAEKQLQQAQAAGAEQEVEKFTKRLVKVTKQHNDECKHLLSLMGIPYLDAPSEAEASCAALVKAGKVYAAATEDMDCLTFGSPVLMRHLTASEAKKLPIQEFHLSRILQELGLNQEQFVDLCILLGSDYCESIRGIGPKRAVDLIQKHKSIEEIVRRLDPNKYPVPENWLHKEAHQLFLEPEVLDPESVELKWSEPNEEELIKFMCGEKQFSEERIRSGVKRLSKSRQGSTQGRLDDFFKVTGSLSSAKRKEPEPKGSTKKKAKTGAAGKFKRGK
Summary of the method: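 qHTS format: compounds and 10 nM FEN1 incubated 15 min at room temperature before adding 50 nM substrate. Cleavage followed by reads at 0 and 15 min; normalized data fitted to a four-parameter Hill curve.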

[3] = target: M-phase phosphoprotein 8 (Homo sapiens) (UniProt Q99549); test: qHTS Validation Assay for Inhibitors for MPP8 Chromodomain Interactions with Methylated Histone Tails (AID 488949);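 note: 50 nM MPP8 with 50 nM peptide preformed then compounds added for 30 min; AlphaScreen signal from MPP8 chromodomain bound to biotinylated H3K9me3 peptide; top concentration of the series differs between compounds; % is set by controls: 0 for no effect and ±100 for the full control effect; nearly all actives have a fitted effect of over 55% in size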
Sequence of M-phase phosphoprotein 8 (Homo sapiens) (Q99549 whole entry, looked up): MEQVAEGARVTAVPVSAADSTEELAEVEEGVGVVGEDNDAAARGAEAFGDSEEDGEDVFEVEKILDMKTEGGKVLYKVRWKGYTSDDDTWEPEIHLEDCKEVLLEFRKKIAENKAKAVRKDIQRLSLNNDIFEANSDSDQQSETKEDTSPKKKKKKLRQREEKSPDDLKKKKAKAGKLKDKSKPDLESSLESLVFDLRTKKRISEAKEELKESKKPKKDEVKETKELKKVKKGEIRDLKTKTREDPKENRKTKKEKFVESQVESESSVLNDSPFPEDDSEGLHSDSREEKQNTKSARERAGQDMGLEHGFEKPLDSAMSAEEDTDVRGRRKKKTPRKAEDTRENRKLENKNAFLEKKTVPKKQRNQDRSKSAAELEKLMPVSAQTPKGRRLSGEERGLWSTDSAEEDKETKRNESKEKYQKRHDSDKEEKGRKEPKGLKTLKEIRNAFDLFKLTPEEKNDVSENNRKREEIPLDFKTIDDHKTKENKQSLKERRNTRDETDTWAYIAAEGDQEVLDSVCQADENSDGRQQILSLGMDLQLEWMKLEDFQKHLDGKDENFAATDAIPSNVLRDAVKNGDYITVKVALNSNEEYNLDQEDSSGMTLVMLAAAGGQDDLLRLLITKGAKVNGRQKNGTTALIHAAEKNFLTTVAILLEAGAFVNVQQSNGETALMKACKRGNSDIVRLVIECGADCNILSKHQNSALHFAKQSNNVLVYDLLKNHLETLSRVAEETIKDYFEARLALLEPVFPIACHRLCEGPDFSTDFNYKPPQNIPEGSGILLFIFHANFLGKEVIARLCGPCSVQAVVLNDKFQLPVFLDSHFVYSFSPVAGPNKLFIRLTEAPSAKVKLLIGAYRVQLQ
Summary of the method: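 50 nM MPP8 + 50 nM b-H3K9me3 peptide, PBS pH 7.4/0.01% Tween-20, 30 min RT; + cpd 30 min RT; + AlphaScreen donor/Ni-chelate acceptor beads 10 ug/mL final, 30 min dark; luminescence read.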

[4] = target: Chromobox protein homolog 1 (Homo sapiens) (UniProt P83916); test: qHTS Validation Assay for Inhibitors of HP1-beta Chromodomain Interactions with Methylated Histone Tails (AID 488953);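 note: loss of AlphaScreen luminescence from HP1-beta binding biotinylated H3K9me3 peptide; series mostly up to about 110 µM; % is set by controls: 0 for no effect and ±100 for the full control effect; nearly all actives have a fitted effect of over 50% in size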
Sequence of Chromobox protein homolog 1 (Homo sapiens) (P83916 whole entry, looked up): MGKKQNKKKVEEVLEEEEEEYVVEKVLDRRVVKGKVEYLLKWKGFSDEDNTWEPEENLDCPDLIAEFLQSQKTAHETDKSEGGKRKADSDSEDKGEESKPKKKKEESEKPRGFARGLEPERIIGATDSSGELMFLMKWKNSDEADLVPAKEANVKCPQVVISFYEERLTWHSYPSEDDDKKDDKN
Summary of the method: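 Disruption of preformed HP1-beta:H3K9me3 peptide complexes (both 50 nM, PBS pH 7.4 with 0.01% Tween-20) is measured by AlphaScreen after 30 min compound exposure at room temperature, using streptavidin donor and nickel chelate acceptor beads at 10 ug/mL final.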

[5] = target: Methanococcus maripaludis chaperonin (MmCpn) (UniProt Q6LX38); test: High-Throughput Screening for Modulators of Cytosolic Chaperonin Activity: MmCpn Primary Screen (AID 488978);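 note: 50 nM MmCpn enzyme hydrolysing 30 µM ATP at 37 °C; 0% is about no effect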
Sequence of Methanococcus maripaludis chaperonin (MmCpn) (Q6LX38 1-543): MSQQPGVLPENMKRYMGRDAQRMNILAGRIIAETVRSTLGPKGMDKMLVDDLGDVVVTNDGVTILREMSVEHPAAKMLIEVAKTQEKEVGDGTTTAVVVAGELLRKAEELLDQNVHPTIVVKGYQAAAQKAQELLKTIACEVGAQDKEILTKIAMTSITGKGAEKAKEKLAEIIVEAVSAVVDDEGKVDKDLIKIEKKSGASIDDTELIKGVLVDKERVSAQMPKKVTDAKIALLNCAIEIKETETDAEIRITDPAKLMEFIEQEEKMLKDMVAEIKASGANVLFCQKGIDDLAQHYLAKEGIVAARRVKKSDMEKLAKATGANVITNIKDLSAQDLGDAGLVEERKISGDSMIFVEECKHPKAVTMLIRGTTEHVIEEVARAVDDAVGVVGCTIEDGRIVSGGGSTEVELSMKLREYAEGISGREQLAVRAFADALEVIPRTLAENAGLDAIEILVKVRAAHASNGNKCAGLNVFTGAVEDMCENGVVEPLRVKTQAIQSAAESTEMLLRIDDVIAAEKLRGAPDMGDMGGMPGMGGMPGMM
Summary of the method: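 Steps: chaperonin 50 nM final; add compound, 5 min RT; start with ATP, 30 uM final; hold 10 min at 37C; add ADP Transcreener HTRF reagent, 5 min; read ex 320, em 590 and 665 nm.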

[6] = target: Transient receptor potential cation channel subfamily V member 1 (Homo sapiens) (UniProt Q8NER1); test: HTS Assay for Compounds that Act as Enhancers of the Vanilloid Receptor 1 (AID 488979); note: 0% is about no effect
Sequence of Transient receptor potential cation channel subfamily V member 1 (Homo sapiens) (Q8NER1 whole entry, looked up): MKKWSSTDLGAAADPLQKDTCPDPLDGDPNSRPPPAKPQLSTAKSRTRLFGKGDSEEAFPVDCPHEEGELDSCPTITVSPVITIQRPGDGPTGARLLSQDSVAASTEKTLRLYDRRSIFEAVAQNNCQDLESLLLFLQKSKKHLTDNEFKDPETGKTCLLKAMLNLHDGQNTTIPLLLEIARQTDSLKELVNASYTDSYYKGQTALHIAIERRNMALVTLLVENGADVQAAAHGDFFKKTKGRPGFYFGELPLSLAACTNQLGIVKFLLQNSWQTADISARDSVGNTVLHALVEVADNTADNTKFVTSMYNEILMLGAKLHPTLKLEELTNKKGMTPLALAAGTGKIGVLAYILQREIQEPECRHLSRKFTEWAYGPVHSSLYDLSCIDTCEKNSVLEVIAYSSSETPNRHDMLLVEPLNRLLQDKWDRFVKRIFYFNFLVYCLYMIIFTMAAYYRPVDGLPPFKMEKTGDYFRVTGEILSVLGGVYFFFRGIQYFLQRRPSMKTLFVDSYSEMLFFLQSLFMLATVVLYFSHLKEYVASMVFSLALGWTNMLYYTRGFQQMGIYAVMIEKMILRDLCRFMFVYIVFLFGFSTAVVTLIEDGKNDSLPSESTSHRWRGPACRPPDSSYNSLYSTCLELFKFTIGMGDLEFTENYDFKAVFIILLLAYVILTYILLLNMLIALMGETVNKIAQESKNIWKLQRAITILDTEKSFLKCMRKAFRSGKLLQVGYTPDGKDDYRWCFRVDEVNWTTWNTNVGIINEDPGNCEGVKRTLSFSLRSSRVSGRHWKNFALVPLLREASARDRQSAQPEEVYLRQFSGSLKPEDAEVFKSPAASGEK
Summary of the method: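 Calcium influx kinetics via Fluo-8 (480/520 nm) in TRPV1-expressing cells, 2000/well cultured overnight at 35.5C. Compound-alone read 3 min (agonist phase), followed by EC20 capsaicin challenge for 2 min (enhancer phase).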

[7] = target: Thyrotropin receptor (Homo sapiens) (UniProt P16473); test: qHTS Assay for Antagonists of the Thyroid Stimulating Hormone Receptor (AID 488980); note: series mostly up to about 58 µM; 0% is about no effect
Summary of the method: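 Readout is cAMP by HTRF competition between cellular cAMP and cAMP-d2 for a cryptate-labelled antibody. Antagonism was assessed in TSHR-transfected HEK293 cells stimulated with 4 nM TSH (EC80, final) in the presence of RO 20-1724.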

[8] = target: D(1A) dopamine receptor (Homo sapiens) (UniProt P21728); test: HTS Assay for Allosteric Agonists of the Human D1 Dopamine Receptor: Primary Screen for Agonists (AID 488981); note: 0% is about no effect
Sequence of D(1A) dopamine receptor (Homo sapiens) (P21728 whole entry, looked up): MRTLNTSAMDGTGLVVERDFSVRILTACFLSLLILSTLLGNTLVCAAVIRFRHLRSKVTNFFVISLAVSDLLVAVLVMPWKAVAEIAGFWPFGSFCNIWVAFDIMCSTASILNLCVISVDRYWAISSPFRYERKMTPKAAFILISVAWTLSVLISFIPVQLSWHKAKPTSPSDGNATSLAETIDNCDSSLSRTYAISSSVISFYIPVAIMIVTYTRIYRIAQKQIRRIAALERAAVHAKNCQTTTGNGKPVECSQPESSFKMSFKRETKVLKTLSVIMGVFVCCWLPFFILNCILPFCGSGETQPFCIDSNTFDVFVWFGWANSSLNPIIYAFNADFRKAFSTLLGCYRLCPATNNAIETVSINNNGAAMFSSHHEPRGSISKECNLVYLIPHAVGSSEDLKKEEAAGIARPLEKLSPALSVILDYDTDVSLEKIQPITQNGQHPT
Summary of the method: (§1)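 Calcium flux in an inducible, force-coupled HEK293 Trex D1 line (overnight at 30 C): agonist mode is the 180 s kinetic read after compound; potentiator mode is the following 180 s read after dopamine at EC20.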

[9] = target: D(1A) dopamine receptor (Homo sapiens) (UniProt P21728); test: HTS Assay for Allosteric Agonists of the Human D1 Dopamine Receptor: Primary Screen for Potentiators (AID 488982); note: 0% is about no effect
Summary of the method: as §1

[10] = target: D(1A) dopamine receptor (Homo sapiens) (UniProt P21728); test: HTS Assay for Allosteric Agonists of the Human D1 Dopamine Receptor: Primary Screen for Antagonists (AID 488983);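 note: calcium flux response to an EC80 dopamine challenge measured with no-wash dye; % is set by controls: 0 for no effect and ±100 for the full control effect; nearly all actives have a fitted effect of over 65% in size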
Summary of the method: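 Kinetic fluorescence at 1 cycle/sec tracked intracellular calcium in force-coupled, tetracycline-inducible HEK293 T-REx D1 cells. Loss of response to an EC80 dopamine dose, given 180 s after compound, marked antagonists.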

[11] = Validation screen for small molecules that induce genotoxicity in human embryonic kidney (HEK293T) cells expressing luciferase-tagged ELG1 (AID 493106); note: 0% is about no effect
Summary of the method: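 Cells were dispensed at 2,000 per well, then 23 nL compound or DMSO was pinned in. After 16 hr at 37 °C and 5% CO2, ONE-Glo reagent was added. Luciferase activity was measured following 30 min at room temperature.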

[12] = target: ATPase family AAA domain-containing protein 5 (Homo sapiens) (UniProt Q96QE3); test: Validation screen for small molecules that inhibit ELG1-dependent DNA repair in human embryonic kidney (HEK293T) cells expressing luciferase-tagged ELG1 (AID 493107);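 note: cells co-treated with the DNA-damaging agent 5-fluorouridine alongside compound; series mostly up to about 46 µM; % is set by controls: 0 for no effect and ±100 for the full control effect; inhibitors lower the ELG1-luciferase luminescence signal; nearly all actives have a fitted effect of over 70% in size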
Summary of the method: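 Cells are dispensed in 1536-well format, then 5-fluorouridine and compound are pinned in. After a 16 hr incubation at 37 °C and 5% CO2, ONE-Glo is added and luciferase measured on a CCD imager.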

[13] = target: Thyrotropin-releasing hormone receptor (Homo sapiens) (UniProt P34981); test: qHTS for Small Molecule Agonists and Allosteric Enhancers of Human TRH Receptor: Validation Screen for Agonists (AID 493127;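 active = calcium activation more than 3 SD above the typical response in the agonist read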;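 note: intracellular calcium rise by fluo-8 fluorescence before TRH EC20 addition; 0% is about no effect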); conditions: TRH receptor agonist cell assay; at 2 µM; stronger effect = higher value
Sequence of Thyrotropin-releasing hormone receptor (Homo sapiens) (P34981 whole entry, looked up): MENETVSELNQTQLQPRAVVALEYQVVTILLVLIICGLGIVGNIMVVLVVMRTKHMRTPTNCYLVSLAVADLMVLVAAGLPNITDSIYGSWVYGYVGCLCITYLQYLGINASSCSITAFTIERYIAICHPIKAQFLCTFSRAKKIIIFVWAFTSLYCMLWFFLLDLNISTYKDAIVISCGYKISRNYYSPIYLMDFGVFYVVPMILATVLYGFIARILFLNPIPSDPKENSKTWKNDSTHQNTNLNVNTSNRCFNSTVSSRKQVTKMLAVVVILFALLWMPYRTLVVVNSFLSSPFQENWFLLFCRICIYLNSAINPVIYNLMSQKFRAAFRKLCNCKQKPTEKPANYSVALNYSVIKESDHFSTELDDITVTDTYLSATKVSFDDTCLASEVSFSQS
Summary of the method: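 Compounds are added by online pintool to dye-loaded TRHR cells while fluorescence is recorded every second. A rise in calcium signal during the agonist read marks activation; a later 10 nM TRH addition (EC20) serves the separate enhancer mode.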

[14] = Nrf2 qHTS screen for inhibitors: Validation (AID 493153; active = well fitted inhibition curve with a large enough effect in the main read-out, with a control signal flat, not every such curve was filed as active); conditions: Potency: luciferase luminescence; viability change: measured here: cytotoxicity max response
Summary of the method: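 A549 ARE_Fluc, 5% FBS OPTI-MEM; cpd titration, 18-24 h, 37°C/5% CO2. Read 1: CellTiter-Fluor (Ex 405/Em 525), cytotox. Read 2: luciferase lum, Nrf2 activity.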

[15] = qHTS for Inhibitors of Cell Surface uPA Generation: Validation Assay (AID 493164);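 note: RAW 264.7 macrophage cells exposed to compound for 18 h; 0% is about no effect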
Summary of the method: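 ATP-Lite luminescence read-out: ATP remains high when uPA activity-dependent LF translocation into the cytoplasm is blocked. RAW 264.7 cells, 18 h compound exposure at 37 C; 7-point titration, 2.45 nM to 38.3 uM final.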

[16] = target: Galactokinase (Homo sapiens) (UniProt P51570); test: qHTS Validation Assay for Inhibitors of Human Galactokinase (GALK) (AID 493189); note: 0% is about no effect
Sequence of Galactokinase (Homo sapiens) (P51570 whole entry, looked up): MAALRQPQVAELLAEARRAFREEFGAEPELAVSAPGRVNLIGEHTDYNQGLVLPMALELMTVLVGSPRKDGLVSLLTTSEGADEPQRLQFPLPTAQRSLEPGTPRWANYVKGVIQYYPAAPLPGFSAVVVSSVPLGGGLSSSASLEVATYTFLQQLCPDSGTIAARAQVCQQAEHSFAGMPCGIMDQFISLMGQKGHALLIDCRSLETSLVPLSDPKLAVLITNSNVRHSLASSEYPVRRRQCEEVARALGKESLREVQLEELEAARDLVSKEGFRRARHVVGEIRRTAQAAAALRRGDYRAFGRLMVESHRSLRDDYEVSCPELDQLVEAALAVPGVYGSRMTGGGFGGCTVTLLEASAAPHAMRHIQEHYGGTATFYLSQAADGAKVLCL
Summary of the method: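 5 nM GALK / 100 uM galactose / 35 uM ATP, 20 mM HEPES pH8.0, 5 mM MgCl2, 60 mM NaCl, 1 mM DTT, 0.01% BSA (final). RT 1 h; Kinase-Glo Plus luminescence.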

[17] = Validation screen for small molecules that induce DNA re-replication in SW480 colon adenocarcinoma cells (AID 504364); note: 0% is about no effect
Summary of the method: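 Image-based qHTS: compounds were incubated with SW480 cells for 48 hr, nuclei stained with Hoechst, and per-nucleus fluorescence intensity scanned to flag cells with excess DNA content.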

[18] = target: Peptidyl-prolyl cis-trans isomerase NIMA-interacting 1 (Homo sapiens) (UniProt Q13526); test: qHTS Validation Assay to Find Inhibitors of Pin1 (AID 504536; active = well fitted inhibition curve with a large enough effect in the polarisation, with a control signal flat, not every such curve was filed as active; the % refers to the polarisation;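 note: 0% = full Pin1 enzyme wells and -100% = no-enzyme wells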)
Summary of the method: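 Fluorescence polarization competition: compounds (titration) displace HiFluor-488-labeled Pin1-1b peptide from Pin1 (0.3 uM final) in pH 7.5 HEPES buffer with DTT, 10 min at room temperature; %Activity normalized to no-enzyme wells, curves fitted.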

[19] = target: Phosphoglycerate kinase, glycosomal (Trypanosoma brucei brucei) (UniProt P07378); test: qHTS Validation Assay to Find Inhibitors of Phosphoglycerate Kinase (AID 504547);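 note: control wells lack PGK and mark full inhibition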
Sequence of Phosphoglycerate kinase, glycosomal (Trypanosoma brucei brucei) (P07378 whole entry, looked up): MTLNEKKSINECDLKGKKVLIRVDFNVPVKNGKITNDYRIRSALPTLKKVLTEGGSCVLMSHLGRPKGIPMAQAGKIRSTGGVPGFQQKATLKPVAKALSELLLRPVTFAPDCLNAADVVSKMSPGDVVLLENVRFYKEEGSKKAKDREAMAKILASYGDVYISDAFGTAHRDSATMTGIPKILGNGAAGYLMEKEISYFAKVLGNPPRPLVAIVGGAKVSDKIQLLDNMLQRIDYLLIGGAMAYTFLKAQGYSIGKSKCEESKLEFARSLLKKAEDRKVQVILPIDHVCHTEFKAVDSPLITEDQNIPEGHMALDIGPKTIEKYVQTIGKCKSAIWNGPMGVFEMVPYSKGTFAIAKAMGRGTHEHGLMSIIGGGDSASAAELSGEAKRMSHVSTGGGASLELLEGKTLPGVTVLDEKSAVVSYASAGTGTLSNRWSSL
Summary of the method: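 Luminescence end-point (Kinase-Glo Plus, 10 min) after a 60 min room-temperature coupled reaction. GAPDH at 100nM final supplies 1,3-BPG to PGK. Buffer: 100mM TEA pH 7.6, 5mM MgCl2, 0.01% Tween-20. Wells lacking PGK served as controls.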

[20] = target: ATP-dependent 6-phosphofructokinase (Trypanosoma brucei brucei) (UniProt O15648); test: qHTS Assay to Find Inhibitors of T. brucei phosphofructokinase: hit validation (AID 492961);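 note: luminescence reports ADP formed as PFK phosphorylates fructose-6-phosphate with ATP; series mostly up to about 51 µM; % is set by controls: 0 for no effect and ±100 for the full control effect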
Summary of the method: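 Measures ADP output of PFK (1.25 nM) at 0.1 mM ATP, 0.5 mM F6P, pH 8.0 TEA buffer with 5 mM MgCl2. No-enzyme wells define full inhibition; uninhibited enzyme wells define zero.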

Cn1cnc([N+](=O)[O-])c1Sc1ncnc2nc[nH]c12
inactive: Potency [2] | Potency [3] | Potency [4] | outcome [5] | outcome [6] | outcome [7] | Potency [8] | Potency [9] | Potency [10] | Potency [11] | Potency [12] | activation [13] 0.875% | Potency [14] | outcome [15] | outcome [16] | outcome [17] | outcome [18] | outcome [19]
active: Potency [1] 15 µM
-10.4%: viability change [14]

O=C1CCC(N2C(=O)c3ccccc3C2=O)C(=O)N1 (centres undefined)
-1.75%: viability change [14]
inactive: Potency [1] | Potency [2] | Potency [3] | Potency [4] | outcome [5] | outcome [6] | outcome [7] | Potency [8] | Potency [9] | Potency [10] | Potency [11] | Potency [12] | activation [13] 0.188% | Potency [14] | outcome [15] | outcome [16] | outcome [17] | outcome [18] | outcome [19]

Clc1cccc(Cl)c1NC1=NCCN1
0.846%: viability change [14]
inactive: Potency [1] | Potency [2] | Potency [3] | Potency [4] | outcome [5] | outcome [6] | outcome [7] | Potency [8] | Potency [9] | Potency [10] | Potency [11] | Potency [12] | Potency [14] | outcome [15] | outcome [16] | outcome [17] | outcome [18] | outcome [19]

NS(=O)(=O)c1cc2c(cc1Cl)NC=NS2(=O)=O
-3.76%: viability change [14]
inactive: Potency [1] | Potency [2] | Potency [3] | Potency [4] | outcome [5] | outcome [6] | outcome [7] | Potency [8] | Potency [9] | Potency [10] | Potency [11] | Potency [12] | activation [13] 1.12% | Potency [14] | outcome [15] | outcome [16] | outcome [17] | outcome [18] | outcome [19]

O=NN(CCCl)C(=O)NCCCl
inactive: Potency [1] | Potency [2] | Potency [3] | Potency [4] | outcome [5] | outcome [6] | outcome [7] | Potency [8] | Potency [9] | Potency [10] | Potency [11] | Potency [12] | activation [13] 0.438% | Potency [14] | outcome [15] | outcome [16] | outcome [17] | outcome [18] | outcome [19]
-0.612%: viability change [14]

CC(=O)Oc1ccccc1C(=O)O
inactive: Potency [1] | Potency [2] | Potency [3] | Potency [4] | outcome [5] | outcome [6] | outcome [7] | Potency [8] | Potency [9] | Potency [10] | outcome [20] | Potency [11] | Potency [12] | Potency [14] | outcome [15] | outcome [16] | outcome [17] | outcome [18] | outcome [19]
-7.95%: viability change [14]
